Compounds with a hit are over-represented: about 6.8% of the library has one in this group of screens.
MK inhibit: S. pneumoniae MK inhibitors, primary screen, biochemical, PK/LDH-coupled NADH absorbance | mevalonate kinase [Streptococcus pneumoniae D39] | purified MK, PK/LDH-coupled NADH absorbance 340 nm | inhibition, % at 10 µM | 0.48% of 65,000 active;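 active = ranked among the strongest by inhibition in the single 10 µM screen, a fixed top-ranked set picked for dose follow-up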
Autofluor 339: intrinsic fluorescence of library compounds, ex339/em460 – biochemical, MLSMR library, data from DPM-DC assay, artefact control, profiling panel; compound autofluorescence, ex339/em460 nm, NADH buffer; active compounds read high; 1 = no-compound wells, NADH background; fluorescence fold increase at 10 µM; 5.5% of 65,000 active;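 active = at 10 µM, mean starting fluorescence two-fold or more over control wells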;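 note: signal is the first read of a kinetic run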
Spn PMK inh: S. pneumoniae PMK inhibitors, primary screen, biochemical, mevalonate pathway, pilot trial included. purified PMK, PK/LDH-coupled NADH absorbance 340 nm. 0.49% of 65,000 active. phosphomevalonate kinase (Streptococcus pneumoniae D39). inhibition, % at 10 µM;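 active = top-ranked compounds by inhibition in the single 10 µM screen, taking a fixed number of the strongest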
NADH coupling: inhibitors of PK/LDH coupling enzymes, profiling panel, artefact control, biochemical, MLSMR library; IC50, µM (top dose mostly 10 µM); 0.02% of 65,000 active; coupled PK/LDH NADH assays, four targets; AID 774, 2007;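 active = single-dose screening hits from any of four coupled enzyme assays that gave an IC50 when retested across doses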;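 note: the DPM-DC format reads NADH fluorescence rather than 340 nm absorbance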
Abs 340nm: compound light absorbance at 340 nm, profiling panel, artefact control, biochemical, MLSMR library, data from PS, PMK, MK assays; compound absorbance at 340 nm, fold over control; fold change at 10 µM; 65,000 tested, under 10 active; AID 708, 2007;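 active = at 10 µM dose, initial 340 nm absorbance at least 2 fold that of control wells; inactive = change under 2 fold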;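 note: initial absorbance extrapolated from kinetic A340 decline of NADH oxidation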
DPM-DC inhibit: S. pneumoniae DPM-DC inhibitors, primary screen, biochemical, PK/LDH-coupled NADH fluorescence | diphosphomevalonate decarboxylase (Streptococcus pneumoniae D39) | purified DPM-DC | calls only at 10 µM | 0.49% of 65,000 active;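 active = the 320 compounds with the highest percent inhibition in the single-dose primary screen, excluding strongly autofluorescent ones, cut at about 32% in these data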;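 note: kinetic rate of NADH fluorescence loss reporting ADP formed by the decarboxylase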
Of the large screens only hits and unclear results are named; the others gave an inactive call.

NC(=O)c1oc2ccccc2c1NC(=O)c1nc2ccccc2s1	Autofluor 339 2.6
Cc1c(C(=O)NCc2ccc3c(c2)OCO3)sc2nc(-c3ccc(F)cc3)cn12	none
CCOc1ccc(S(=O)(=O)NCc2ccc(F)cc2)c2cccnc12	Autofluor 339 3.5
CN(C)C(=O)COc1ccc2ccc(=O)oc2c1	Autofluor 339 2.16 (not shown: DPM-DC inhibit)
CCOC(=O)CCc1c(C)c2ccc(OCC(=O)OC(C)C)cc2oc1=O	Autofluor 339 3.69 (not shown: DPM-DC inhibit)
CCOC(=O)c1ccc(N2CC(O)=C(c3nc4ccccc4c(=O)[nH]3)C2=N)cc1	Autofluor 339 2.4 (not shown: DPM-DC inhibit)
CNc1oc(-c2ccc(OCc3ccccc3)cc2)nc1C#N	none
CC1(C)CC(=O)c2cc(OCC(=O)NCCN3CCCc4ccccc43)ccc2O1	Autofluor 339 5.04 (not shown: DPM-DC inhibit)
O=c1[nH]c2cc3c(cc2cc1C(c1nnnn1C1CCCC1)N1CCSCC1)OCCO3 (stereo not drawn)	Autofluor 339 3.2 (not shown: DPM-DC inhibit)
Nc1nc(C2CC2)c(Sc2sc(N)nc2C2CC2)s1	none
COCc1cc(C)nc2sc(C(=O)OC(C)C)c(N)c12	Autofluor 339 2.1
Cc1ccc2c(COC(=O)c3cnc(C)cn3)cc(=O)oc2c1	none
CC1CCCCN1C(=O)CSc1nnc(-c2ccc(Cl)s2)o1 (stereo not drawn)	none
O=C(CSCc1ccc(Cl)cc1)c1ccco1	none
CC1CCCN(c2nc3c(c(=O)[nH]c(=O)n3C)n2CCCc2ccccc2)C1 (stereo not drawn)	none
O=C(c1ccco1)N1CCN(Cc2cccc(F)c2)CC1	none
O=c1c2cc(N3CCOCC3)ccc2[nH]c(=S)n1CC1CCCO1 (stereo not drawn)	Autofluor 339 4
N#Cc1c2c(c(N3CCN(c4ccccn4)CC3)n3c1nc1ccccc13)CCC2	none
CC1(C)CC(=O)C2=C(C1)N(CCN1CCOCC1)C1=C(C(=O)CC(C)(C)C1)C2c1cccc(Cl)c1	Autofluor 339 4.3 (not shown: MK inhibit, DPM-DC inhibit)
CCN1C(=O)N(CC)C2C1N(C(C)=O)C(=O)N2C(C)=O (stereo not drawn)	none
CCCCN(C)CCn1c(=S)[nH]c2ccc(N3CCOCC3)cc2c1=O	Autofluor 339 2.5
O=c1c2c3nc4ccccc4nc3n(/N=C/c3ccco3)c2ncn1CCC1=CCCCC1	none
Cc1nc2ccc(S(=O)(=O)NCC(=O)N3CCCC(C)C3)cc2s1 (stereo not drawn)	none
CCn1nc(NC(=O)c2ccco2)c2cc3ccccc3nc21	none
COc1cccc(-c2nnc(Nc3nc4c(F)cccc4s3)o2)c1	Autofluor 339 4.9 (not shown: DPM-DC inhibit)
Cc1cc(C)c2c(n1)nn1c(N3CCN(Cc4ccccc4)CC3)cc(C)nc21	Autofluor 339 3.86 (not shown: DPM-DC inhibit)
COc1ccc(C2C=C(C)Nc3nc(SC)nn32)cc1 (stereo not drawn)	Autofluor 339 5.07 (not shown: DPM-DC inhibit)
O=C(NCCCn1ccnc1)Nc1cccc(Cl)c1	none
Cc1ccccc1C(=O)Nc1cccc(NC(=O)Cn2cnc3c(=O)n(C)c(=O)n(C)c32)c1	none
Cc1c(O)c(CN2CCCCC2)cc2c3c(c(=O)oc12)CCC3	Autofluor 339 2.5 (not shown: DPM-DC inhibit)
O=C(c1ccc(CSCc2ccccc2F)o1)N1CCN(c2ccc(N3CCOCC3)nn2)CC1	Autofluor 339 2.4 (not shown: DPM-DC inhibit)
FC(F)(F)c1cc(-c2ccco2)nc(-n2nnc3ccccc32)n1	Autofluor 339 2.4, DPM-DC inhibit active
CCOc1ccc(-n2nc(C(=O)N3CCOCC3)c3ccccc3c2=O)cc1	none
Cn1c2ccccc2c2ncn(CCCN3CCOCC3)c(=O)c21	Autofluor 339 2.39
Cc1c(OCc2ccc(C(=O)O)o2)ccc2c3c(c(=O)oc12)CCC3	Autofluor 339 2.1 (not shown: DPM-DC inhibit)
COc1cc2cc(CN(Cc3nnnn3Cc3ccccc3)CC3CCCO3)c(=O)[nH]c2cc1OC (stereo not drawn)	Autofluor 339 3.26
COCCOc1ccc(C(F)(F)F)cc1Nc1nc2ccccc2o1	none
COC(=O)c1cc2c([nH]c3ccccc32)c(C)n1	Autofluor 339 4.8 (not shown: DPM-DC inhibit)
Cc1noc(C)c1COC(=O)CCCc1nc2ccccc2s1	none
COc1ccc(-n2c(Cc3cccn3C)nnc2SCC(=O)NCCc2ccccc2)cc1	none
COc1ccc(CCNc2oc(COc3ccccc3F)nc2C#N)cc1OC	none
Cc1ccc(C2C3=C(CC(C)(C)CC3=O)NC3=C2C(=O)CC(C)(C)C3)o1	none
Cc1cc(C)nc(SCCC(=O)N(C)C)n1	none
COc1ccccc1CNc1ncnc2nc[nH]c12	DPM-DC inhibit active
O=C(Cc1ccc(Cl)cc1)Nc1ccc2oc(-c3ccncc3)nc2c1	Autofluor 339 3.6 (not shown: DPM-DC inhibit)
CN(C(=O)CSc1nc(N)nn1-c1ccccc1)c1ccccc1	none
COc1ccc(NC(=O)N(C2CCCCC2)C(C)c2ccco2)c(OC)c1 (stereo not drawn)	Spn PMK inh 26
CN1/C(=C\C(=O)C(F)F)C(C)(C)c2ccccc21	none
CS(=O)(=O)N1CCN(C(=O)CCC2CCCC2)CC1	Spn PMK inh 33
Cc1nc(NCCCn2ccnc2)c2ccccc2n1	none
Cc1ccc2nc(Nc3nc(=O)c4ccccc4n3C)nc(C)c2c1	none
Cc1cc(C)c(C#N)c(SCC(=O)Nc2nnc(-c3ccccc3)s2)n1	Autofluor 339 2.1 (not shown: DPM-DC inhibit)
CCOC(=O)C(C)Oc1ccc(=O)n(-c2ccccc2)n1 (stereo not drawn)	none
CCOC(=O)N1CCN(C(=O)c2ccc3nc4ccc(Cl)cc4c(=O)n3c2)CC1	Autofluor 339 4.9 (not shown: DPM-DC inhibit)
O=C(Nc1ccc(S(=O)(=O)N2CCCCCC2)cc1)C1CCCO1 (stereo not drawn)	none
CCOC(=O)CNC(=O)CSc1nc2cccnc2n1C	none
CC12CC(c3ccccc3O1)C(C(=O)NCc1ccccc1)C(=O)N2 (stereo not drawn)	none
Nc1ccc2oc(CCc3ccccc3)nc2c1	none
CC(=O)c1cccc(S(=O)(=O)N2CCN(c3nc4cc(C)cc(C)c4cc3C#N)CC2)c1	Autofluor 339 2.23
COCCCn1c(=S)[nH]c2ccc(N3CCOCC3)cc2c1=O	Autofluor 339 3.8, DPM-DC inhibit active
NC(=O)c1nn(-c2ccccc2)nc1NC(=O)CN1CCCCC1	none
Cc1cccc(NS(=O)(=O)c2ccccc2)n1	Autofluor 339 2.1 (not shown: DPM-DC inhibit)
CCCCCC#CCC#CCC#CCC#CCCCC(=O)O	none
Nc1nnc(SCc2ccccc2F)n1-c1ccccc1	none
CCN(CC)C(=O)C1CCCN(Cc2ccc(OC)c(C)c2C)C1 (stereo not drawn)	MK inhibit 56.0
O=C(Nc1cccc(C(F)(F)F)c1)C1CCCN1S(=O)(=O)c1cccc2cccnc12 (stereo not drawn)	none
CCOCCCN1C(=O)CN(C2CCCCC2)C(=O)C1c1ccc(OC)c(OC)c1 (stereo not drawn)	none

Source: PubChem BioAssay (SRMLSC)
